Screening data deposited in PubChem by National Center for Advancing Translational Sciences (NCATS).
Rows were chosen to be rich in hits. Some 7.8% of all compounds tested hit in one or more screens of this group.
MARV entry inh: blocks Marburg virus binding to or entry into cells | Marburg virus pseudotyped entry inhibition, cell reporter | hit rate 1.8% among 300,000 | Potency, µM (highest dose often 37.8 µM), hits mostly inhibitors; calls by dose curve; tested in HEK293 cells
Lassa entry inh: blocks Lassa virus binding to or entry into cells; Lassa virus pseudotype entry inhibition, cell reporter; Potency, µM (series often up to 37.9 µM), actives largely listed as inhibitors; hit rate 1.2% among 300,000; AID 540256; calls by dose curve; tested in HEK293 cells; further: nearly all actives have a fitted effect of over 50% in size
Vaccinia Venus: inhibitors of vaccinia virus (Venus reporter); hit rate 0.46% among 330,000; Potency, µM (doses to about 36.5 µM), hits mostly inhibitors; Vaccinia virus Venus reporter expression, fluorescence; AID 720580; calls by dose curve; tested in A549 cells; further: nearly all actives have a fitted effect of over 30% in size
VACV mCherry inh: vaccinia inhibition (mCherry reporter); Potency, µM (titrated, usually from 36.5 µM), hits mostly inhibitors; hit rate 0.63% among 310,000; Vaccinia virus mCherry reporter infection, fluorescence; calls by dose curve; tested in A549 cells; further: nearly all actives have a fitted effect of over 35% in size
HCMV inh: inhibitors of human cytomegalovirus. HFF cells, HCMV-luciferase reporter, 72 h; stronger effect = lower value. activity change, negative = inhibition, % at 57.5 µM. hit rate 4.5% among 410,000; in the data active means activity change below about -60%; inconclusive means no clear call, values can overlap the other calls; inactive means above about -39%
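Two compound doses tested in HFFs infected with HCMV-luciferase, MOI 1 PFU/cell, 72 h at 37C. Lysate luminescence read with OneGlo; data normalized against buffer-only and 10uM Salinomycin inhibitor controls.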
HCV inhibitor: blocks hepatitis C virus; Potency, µM (highest dose often 41.8 µM), actives largely listed as inhibitors; Huh7.5.1 HCVcc-Cre infection, luciferase reporter, 44 h; hit rate 3.4% among 340,000; active means well fitted inhibition curve with a large enough effect; inconclusive means small, poorly fitted or top-dose-only effect, or another doubt; inactive means no such curve, though single readings can be large or run the other way
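Infectious HCVcc-Cre (~0.5 moi) was added to cells just after compound, with cells seeded 4 h earlier at 1,000 per well. Luciferase activity after 44 h culture reported infection; substrate was incubated 15 min at room temperature before reading.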
Hits are given with their value; - = inactive; ? = inconclusive; . = not tested or not shown; [ ] = another dose, or the depositor's remark.

SMILES	MARV entry inh	Lassa entry inh	Vaccinia Venus	VACV mCherry inh	HCMV inh	HCV inhibitor
O=C(Nc1ccc2nc(SCC(=O)N3CCc4ccccc43)sc2c1)c1ccc(F)cc1	-	-	?	?	-63	.
O=C(Nc1cc(F)ccc1F)N1C[C@H]2[C@@H](c3ccccc31)[C@H](CO)N2C(=O)c1ccccc1	.	.	.	.	-	.
COc1ccc(-c2nc3c4ccccc4n(CC(=O)N4CCN(c5ccc(F)cc5)CC4)c(=O)n3n2)cc1	.	-	-	-	-	.
Cc1ccn(CCC(=O)NCC2Cc3cc(Cl)cc(-c4ccc5[nH]ccc5c4)c3O2)n1 (stereo not drawn)	.	.	-	-	.	.
CN1/C(=C\C=[N+](C)c2ccccc2)C(C)(C)c2ccccc21	?	4.6µM	?	-	-95	11µM
Cc1cccc2[nH]c3c(N4CCC5(CC4)OCCO5)ncnc3c12	?	-	.	.	-	8.91µM
Cc1c(C(=O)N/N=C/C(C)C)[nH]c2ccc([N+](=O)[O-])cc12	-	?	-	-	-75	-
CCCCn1c(C)c(C(=O)OCC)c2c(CN3CCOCC3)c(O)ccc21	?	?	-	-	-	25µM
O=C(Nc1cccc(Cl)c1)c1cc(-c2ccc3c(c2)OCO3)on1	?	?	-	-	-	.
CC1(C)C(=O)Nc2ccccc2N1C(=O)CSc1nc(-c2ccccc2)cs1	?	-	-	-	-63	?
O=Cc1cccc(C=O)c1	.	.	-	-	.	.
COc1ccc(CNS(=O)(=O)c2ccc(N3CCCCS3(=O)=O)cc2)cc1	.	-	-	-	-	.
Cc1cccc(NC(=O)CCc2nc3sc4c(c3c(=O)[nH]2)CCCC4)c1	?	?	-	-	-	-
O=C(CSc1ccc2ccccc2n1)N/N=C/c1ccccc1O	.	.	.	.	-100	?
Cc1ccc2nc(-c3ccncc3)c(NC3CCCCC3)n2c1	-	-	-	-	-	?
COC(=O)C(C(=O)OC)C(C(=O)OC)C(C(=O)OC)C(=O)OC	?	-	-	-	-88	-
Fc1ccccc1OCCCCCCN1CCCC1	-	-	.	.	-	7.9µM
Cc1ccc(NC(=O)CN(C)S(=O)(=O)c2cccc3nsnc23)c(C)c1	-	-	-	-	-	.
CCC[C@H]1[C@@H](NC(=O)Nc2cccc(C(F)(F)F)c2)CC[C@@]23CCCN2C(=O)CCC[C@@H]13	.	.	.	.	-	.
Cc1ccc(NC(=O)c2ccc(NS(=O)(=O)c3cccc4cccnc34)cc2)cc1	-	?	-	?	.	10µM
CC(Sc1nnc(-c2ccccc2)n1C)C(=O)NCc1ccco1 (stereo not drawn)	.	.	-	-	.	.
CCCOc1ccc(/C=N/Nc2ccccn2)cc1OC	?	-	-	-	-	?
CNC(=O)/C(C#N)=C/c1c(N(Cc2ccccc2)Cc2ccccc2)nc2c(C)cccn2c1=O	?	?	?	-	-	13µM
CCN(CC)S(=O)(=O)c1ccc(NCCCn2ccnc2)c([N+](=O)[O-])c1	?	-	-	-	-62	-
Cc1cc(Nc2ccc3c(c2)OCCO3)c2cc(Cl)ccc2n1	-	-	-	-	-93	?
SMILES	MARV entry inh	Lassa entry inh	Vaccinia Venus	VACV mCherry inh	HCMV inh	HCV inhibitor
C=CC[C@@H]1C=C[C@@H](Oc2ccc(OC)cc2)[C@H](COC(=O)c2ccc(Br)cc2)O1	-	.	.	.	.	.
CC1(Oc2cccc(C#N)c2)CCN(Cc2ccccc2OC(F)F)C1 (stereo not drawn)	.	.	-	-	?	.
Cc1ccc(-n2c3nc(=O)[nH]c(=O)c-3cc3cc([N+](=O)[O-])ccc32)cc1C	?	?	-	-	-98.6	35.5µM
COc1ccc(CCNC(=O)c2nn(C)c3c2CS(=O)(=O)c2ccccc2-3)c(OC)c1	.	.	-[7.34 µM]	-[7.34 µM]	?	11µM
Cc1cccc(C)c1NC(=O)C(C1CC1)N1C(=O)C(=O)c2ccccc21 (stereo not drawn)	.	.	.	.	-	.
Cc1nccc(-c2ccc(-n3cnc4ccccc43)cc2)n1	-	-	-	-	?	?
CSc1ccc(C2c3[nH]c4ccccc4c3CCN2C(=O)CCc2ccccc2)cc1 (stereo not drawn)	.	2.5µM	-	-	-79	.
CC(=Nc1ccc(O)cc1)c1sc2ccccc2c1O	-	-	-	-	-	13µM
CCC(=O)Nc1cccc(C(=O)/C=C/c2cc(Br)ccc2OC)c1	?	11µM	?	?	-104	11µM
c1ccc(CNc2nc(-c3ccccn3)nc3ccccc23)cc1	?	?	-	?	-97.1	3.16µM
Cc1cccc(N2C(S)=C(C#N)C(=O)NC23CCCCC3)c1	-	-	-	-	?	-
COc1ccc2nc(C(F)(F)Cl)c(C#N)c(N)c2c1	.	.	.	.	-88	-
Cc1ccc(NC(=O)CC2Oc3ccccc3NC2=O)cc1C (stereo not drawn)	-	.	-	-	-	.
C=CCN1C(=O)NC(=O)/C(=C/c2ccc(N(C)C)c(Br)c2)C1=O	-	7.94µM	-	-	-	-
O=C1C(Cl)=C(Nc2ccc3cn[nH]c3c2)C(=O)c2ccccc21	?	3.5µM	8.9µM	?	-100	4µM
COC1=C(C(=O)c2ccccc2)C(=O)[C@@]2(CC=C(C)C)CC(C#N)C[C@@]1(CC=C(C)C)C2=O (stereo partly drawn)	-	-	.	.	.	.
CCOC(=O)c1cccc(NC(=O)CN2C(=O)c3ccccc3Sc3ncccc32)c1	.	?	-	-	-	.
CCCC1CCC(c2ccc(C(=O)NN)cc2)CC1 (stereo not drawn)	-	?	-	-	-79	-
Cc1ccccc1OCCn1c(C)nc2ccccc21	?	-	-	-	-	5.6µM
COc1ccc(N(C(=O)CCl)C(C(=O)NCCc2ccccc2)c2cccs2)cc1 (stereo not drawn)	?	?	?	-	-100	5.6µM
C=CCN1C(=O)NC(=O)/C(=C/c2ccoc2)C1=O	?	-	-	-	?	-
CC1=C(C(=O)OCc2ccc3nsnc3c2)N2C(=O)[C@@H](NC(=O)OCc3ccc4nsnc4c3)[C@H]2SC1	.	.	-	-	.	.
CN(C)S(=O)(=O)c1ccc(Cl)c(NC(=O)CN2CCN(Cc3ccc4c(c3)OCO4)CC2)c1	.	.	.	.	-60	?
Cc1ccc(-c2cc(C(F)F)nc(NCC3CCCO3)n2)cc1 (stereo not drawn)	-	-	?	-	-	3.98µM
CC(=O)Nc1ccc(S(=O)(=O)Oc2ccc(/C=N/NC(=O)c3ccc(Cl)cc3)cc2)cc1	-	-	-	?	-	3.98µM
SMILES	MARV entry inh	Lassa entry inh	Vaccinia Venus	VACV mCherry inh	HCMV inh	HCV inhibitor
Cc1cc(C)n(CCNC(=O)c2cc(COc3ccc(F)cc3Cl)on2)n1	-	-	-	-	-	-
COC(=O)[C@@H](N)CSC/C=C(\C)CC/C=C(\C)CCC=C(C)C	.	.	-	-	.	.
CC(CCN1CCCc2nc(C)c(C)cc21)=NO[C@H](C)CN1CCCc2nc(C)c(C)cc21	-	.	.	.	.	.
Cc1ccc(CN2CCSc3ccc(C(=O)N4CCOCC4)cc32)cc1	.	.	.	.	.	-
Cc1nc(N2CCN(c3ccccn3)CC2)c2c(C)c(C(=O)Nc3c(C)cc(Br)cc3C)sc2n1	.	.	.	.	-	?
Oc1[nH]c2ccc(Br)cc2c1N=NC(=S)N1CCOCC1	.	.	.	.	-100	11µM
CC(C)CCNC(=O)CCCN1C(=O)c2ccccc2Sc2ncccc21	.	?	-	-	-	.
Cc1ccc(N2C(=O)c3cccc([N+](=O)[O-])c3C2=O)cc1C	-	-	-	-	-	-
